Source: PubChem
Pin1 inhibitor = qHTS Assay to Find Inhibitors of Pin1; Pin1 FP peptide displacement, HiFluor488, 10 min; AID 504891, 2011; Potency, µM (series often up to 115 µM), without a hit: top-dose activity, negative = inhibition, usual class: inhibitors; hit rate 0.009% among 390,000; active = well fitted inhibition curve with a large enough effect in the polarisation, with a control signal flat, not every such curve was filed as active; inconclusive = small, poorly fitted or top-dose-only effect, or effect the other way, or a change in a side signal; inactive = no such curve, though single readings can be large or run the other way; the % refers to the polarisation; note: % is set by controls: 0 for no effect and ±100 for the full control effect
Target sequence (Q13526 whole entry, looked up): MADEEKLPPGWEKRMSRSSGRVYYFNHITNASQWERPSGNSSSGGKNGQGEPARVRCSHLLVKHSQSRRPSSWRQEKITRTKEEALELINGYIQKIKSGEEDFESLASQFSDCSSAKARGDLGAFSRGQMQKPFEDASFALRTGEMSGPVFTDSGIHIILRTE
A549 tox = Nrf2 qHTS screen for inhibitors: counterscreen for cytotoxicity | A549 ARE-Fluc cells, CellTiter-Fluor viability, 18-24 h | Potency, µM (series often up to 46 µM), for inactives: at the top dose activity change, negative = cytotoxicity, actives largely listed as inhibitors | hit rate 0.16% among 390,000; note: % is set by controls: 0 for no effect and ±100 for the full control effect
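A549 ARE_Fluc cells in 5% FBS OPTI-MEM were exposed to compounds in concentration-response for 18-24 h at 37 deg C. Viability was read by CellTiter-Fluor fluorescence (Ex 405/Em 525) after 30 min, before the luciferase read.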
Nrf2 activator = qHTS of Nrf2 Activators; AREc32 ARE-luciferase reporter (MCF7-derived line), luminescence, 24 h; Potency, µM (titrated, usually from 46.1 µM), inactives show top-dose activation, usual class: activators; hit rate 0.31% among 410,000; note: % of control where 0% means no effect; nearly all actives have a fitted effect of over 65% in size
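AREc32 cells carrying an ARE-driven firefly luciferase reporter were seeded at 1000 cells/well in OPTI-MEM with 5% FBS, then exposed to compound for 24 hr at 37 deg C. Luminescence was read with Steady-Glo after 30 min at RT.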
Nrf2 inh = Nrf2 qHTS screen for inhibitors; A549 ARE-Fluc reporter, luciferase luminescence, 18-24 h; Potency, µM (doses to about 46 µM), inactives show top-dose activity change, negative = inhibition, actives largely listed as inhibitors; hit rate 2.1% among 360,000; AID 504444, 2011; note: % is set by controls: 0 for no effect and ±100 for the full control effect; nearly all actives have a fitted effect of over 60% in size
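Reporter: ARE-Fluc in A549. Exposure: 18-24 h, 37 °C, 5% CO2, 5% FBS OPTI-MEM. Readouts: fluorescent cytotoxicity (CellTiter-Fluor), then luminescent Nrf2 signal after BugLite.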
* marks the source's active call; other numbers are inactive results; u = inconclusive; x = no result shown; [ ] = remark or other dose. A selection: hits, their analogues and other compounds. The true share with any hit is near 2.2%. Unless noted, calls come from the whole dose curve; as a rule, active = well fitted curve in the direction sought with a large enough effect; inconclusive = small, poorly fitted or top-dose-only effect, or another doubt; inactive = no such curve, though single readings can be large; an effect the other way counts as inactive or inconclusive. Potency is the fitted concentration of half-maximal effect.

SMILES	Pin1 inhibitor	A549 tox	Nrf2 activator	Nrf2 inh
N/C(=N\OC(=O)c1cccc(Cl)c1)c1ccncc1	1.9%	5.4%	11.2µM*	12.1%
CC(C)CN(C(=O)CSc1ccc2c(c1)OCCO2)c1c(N)n(CC(C)C)c(=O)[nH]c1=O	6.3%	-0.3%	-0.3%	2.7%
O=c1c2ccccc2nc2sc(Nc3ccc4c(c3)CCC4)nn12	67.7%	x	x	x
COCCCn1c(SCC(=O)Nc2ccc(OC)cc2)nc2c(sc3ccccc32)c1=O	1.3%	7.5%	-0.4%	x
COc1cc(C2CC(=O)Nc3cc4c(cc32)OCCO4)cc(Br)c1OC (stereo not drawn)	11.3%	2.0%	-0.1%	u
Cn1c(=O)c2c(c3ccccc31)OC(=O)CC2c1cccc(F)c1 (stereo not drawn)	2.3%	-6.7%	-0.2%	26.4%
COc1ccc(NC(=O)Cn2nc(C)c3c(C)n(-c4ccccc4)nc3c2=O)cc1OC	u	-10.7%	0.5%	15.8%
COc1ccc(-c2cc(N)n(S(=O)(=O)c3ccc(F)cc3)n2)cc1OC	3.9%	-4.8%	0.1%	16.4µM*
c1ccc2sc(C3CCN(Cc4nnnn4Cc4ccc5c(c4)OCO5)CC3)nc2c1	-2.2%	1.7%	-0.2%	u
CCNC(=S)N(CCc1cccc(C)c1)Cc1cc2cc(OC)c(OC)cc2[nH]c1=O	5.8%	-12.2%	0.4%	23.1µM*
CC(=O)O[C@]1(C(C)=O)CC[C@H]2[C@@H]3C[C@H](C)C4=CC(=O)CC[C@]4(C)[C@H]3CC[C@@]21C	2.0%	-14.5%	1.1%	0.259µM*
CCSc1nn(CC(=O)Nc2ccc(C(=O)OC)cc2)c(N)c1S(=O)(=O)c1ccc(C)cc1	24.0%	-15.1%	0.2%	23.1µM*
O=C(Nc1sc2c(c1C(=O)O)CCCCC2)c1ccccc1	-5.2%	-11.3%	3.9%	u
O=C(Oc1ccccc1N1C(=O)C2CCCCC2C1=O)c1ccccc1 (stereo not drawn)	-15.8%	1.5%	-0.6%	-18.4%
Nc1ccc(S(=O)(=O)N2CCN(S(=O)(=O)c3ccc4c(c3)OCCO4)CC2)cc1	3.6%	3.3%	x	4.3%
CC1=C(C(=O)OC2CCCCCCC2)C(c2cc3c(cc2Br)OCO3)CC(=O)N1 (stereo not drawn)	4.8%	u	-0.3%	20.6µM*
O=C(NNC(=O)c1ccccc1-c1ccccc1C(=O)O)c1ccccc1	0.4%	-10.6%	-0.5%	5.8%
CCOC(=O)c1cnc2ccc(OC)cc2c1NCCc1ccccc1	2.7%	u	-1.0%	23.1µM*
CC12CCC(=O)C=C1CCC1C2CCC2(C)C1CC[C@]2(O)C(=O)CO (stereo partly drawn)	9.5%	-18.1%	-0.3%	u
Cc1ccc(C2(C)CC(C)(C)N(C(=O)CSc3nnc(C)s3)c3ccccc32)cc1 (stereo not drawn)	2.1%	u	-0.8%	20.6µM*
Cc1sc2ncnc(N3CCC(C(=O)N(C)CC(=O)Nc4cccc(F)c4)CC3)c2c1C	x	x	-5.2%	x
Cc1ccc(S(=O)(=O)N2[C@@H](c3cccc(Cl)c3)C(C(=O)O)=CC[C@H]2c2ccc(Cl)cc2)cc1	u	-14.3%	0.0%	-15.8%
Cc1cn2c(=O)c(S(=O)(=O)NCc3ccccc3Cl)c(C)nc2s1	2.3%	8.6%	-0.9%	-12.9%
CCOC(=O)c1c(N2C(=O)Nc3cc(Cl)c(Cl)cc3N2O)sc2c1CCCCC2	53.6µM*	-24.6%	1.3%	u
CCOC(=O)c1c(C)c(-c2ccccc2)n(CC(=O)NCCc2cccc(C)c2)c1C	7.7%	-2.0%	0.0%	2.7%
SMILES	Pin1 inhibitor	A549 tox	Nrf2 activator	Nrf2 inh
COc1ccc2nc(C(F)(F)Cl)c(C#N)c(N)c2c1	1.1%	-3.5%	-0.9%	20.6µM*
COc1cccc(NC(=O)C2CC(=O)N(c3ccc(Br)cc3)C2)c1 (stereo not drawn)	1.6%	1.9%	-1.3%	3.8%
CCN(Cc1ccccc1)S(=O)(=O)c1cc(C(=O)NCC2CCCCC2)ccc1OC	11.8%	-21.5%	0.0%	11.6µM*
Cc1ccc2c(c1)S/C(=C\c1cccc[n+]1C)N2CCO	4.9%	-18.5%	3.0%	4.61µM*
Cc1cccc(C)c1N=C1C(=O)Nc2ccccc21	1.2%	-16.9%	-0.6%	18.4µM*
COc1ccccc1C(=O)N(Cc1nc(-c2ccc(Cl)cc2)no1)C(C)C	5.5%	-11.3%	0.3%	20.6µM*
CCCN1CCCc2cc(CN)ccc21	u	0.4%[1.84 µM]	2.4%	9.2µM*
Cc1nc2ccccc2n1/N=C/c1ccc([N+](=O)[O-])o1	-0.4%	u	0.1%	20.6µM*
O=C(Nc1ccc(Cl)cc1)C1CCN(S(=O)(=O)c2ccc(Br)s2)CC1	14.0%	-25.5%	8.9%	23.1µM*
O=S(=O)(c1ccc(Cl)cc1)N1CCCC(c2nc(-c3ccc(F)cc3)no2)C1 (stereo not drawn)	4.5%	-3.8%	0.0%	u
COc1nc(N(C)S(=O)(=O)c2ccc(C)cc2)nc(C)c1Br	2.5%	8.0%	-0.6%	4.11µM*
Cc1cccc(N(C(=O)C(F)(F)F)C(C(=O)NC2CCCCC2)c2cccs2)c1 (stereo not drawn)	-9.4%	-4.8%	2.8%	4.1%
CC(=O)c1cc(C(=O)Nc2cc(C)cc(C)c2)c2ccccn12	-0.2%	0.0%	3.4%	23.0%
CC(C)c1ccc(NC(=O)C2CCN(S(=O)(=O)c3ccc(Br)s3)CC2)cc1	8.4%	-3.8%	-0.1%	-28.0%
Cc1occc1C(=O)N(C)Cc1nc(-c2ccc(Cl)cc2)no1	5.2%	u	4.4%	20.6µM*
Cn1nnnc1Sc1ncnc2scc(-c3ccccc3C#N)c12	6.4%	-8.4%	x	u
CCOC(=O)C1=C(C)N=C2c3ccccc3C(=O)C2C1c1ccc(Cl)cc1 (stereo not drawn)	u	16.4µM*	7.8%	u
CN(C)/C=N/C1=C(C#N)C(c2cccs2)c2ccc3ccccc3c2O1 (stereo not drawn)	0.8%	u	8.91µM*	u
O=C1/C(=C\c2cc(Cl)c(O)c(Cl)c2)SC(=S)N1Cc1ccccc1	u	-23.7%	0.0%	18.4µM*
O=C(COC(=O)c1cccs1)Nc1ccccc1[N+](=O)[O-]	-9.1%	6.4%	11.2µM*	3.9%
CCOC(=O)C1=C(c2ccccc2)N=c2s/c(=C\c3ccc(O)cc3)c(=O)n2C1c1cccs1 (stereo not drawn)	u	u	-1.5%	16.4µM*
C#CC(=O)N(c1ccc(OC)c(OC)c1)C(C(=O)NC1CCCC1)c1cccs1 (stereo not drawn)	-18.3%	u	u	23.1µM*
CCOC(=O)N1CCc2c(sc3c2c(=O)n(-c2ccc(Cl)cc2)c(=O)n3CC(C)C)C1	-1.4%	0.4%	0.2%	u
COc1cccc(CNC(=O)CCc2nnc3n(CC(C)C)c(=O)c4ccccc4n23)c1	1.5%	-2.4%	0.2%	9.9%
COc1cccc(CN(C)C(=O)c2cccc(S(=O)(=O)N3CCN(c4ccccc4)CC3)c2)c1	x	x	3.7%	x
COc1ccc(/C=N/NS(=O)(=O)c2ccc(C)cc2)cc1OC(=O)c1ccccc1	9.2%	12.4%	0.3%	x
